{"source": "PubChem BioAssay (NCI)", "note": "About 83,000 compounds went through this panel and 20% of them were active in at least one assay; those are over-represented in the sample as a whole.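 The endpoint reported here, percent growth, reads 100 for growth as untreated, 0 for no net growth and -100 for all cells dead.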 Active and inactive are the calls of the source. Rule for the calls: active = growth percent below 10; inactive = the rest."}
{"tested_on": "IGROV1 ovarian", "assay": "NCI-60 one-dose screen, 48 h (100 = growth as untreated, 0 = no growth, -100 = all killed)", "conditions": "10 µM unless noted"}
{"smiles": "COc1ccc(-c2c(N)n[nH]c2-c2cc3c(c(OC)c2OC)OCO3)cc1", "growth": "96.4% (inactive)"}
{"smiles": "COc1cc(-c2nn(-c3cccc(NC(=O)c4cccc(C(F)(F)F)c4)c3)cc2-c2ccncc2)ccc1Cl", "growth": "34% (inactive)"}
{"smiles": "Clc1ccc(-c2nc3ccccc3s2)cc1Cl", "growth": "75% (inactive)"}
{"smiles": "Fc1ccc(CNCCNc2ncnc3c2cnn3-c2ccccc2)cc1", "growth": "94.2% (inactive)"}
{"smiles": "COc1ccc(-n2c(=O)sc3c(Cl)nc(C)nc32)c(OC)c1", "growth": "28.8% (inactive)"}
{"smiles": "O=C(O)c1nc(-c2ccccc2)oc1N1CCOCC1", "growth": "98.2% (inactive)"}
{"smiles": "Cn1c(=O)c2[nH]c(C3CC=CCC3)nc2n(C)c1=O", "note": "(stereo not given)", "growth": "111% (inactive)"}
{"smiles": "COc1ccc(C2C=C(c3ccc(N)cc3)N=C3SC=CN32)cc1OC", "note": "(stereo not given)", "growth": "101% (inactive)"}
{"smiles": "O=S(=O)(NCCNc1nccc(-c2c(-c3ccc(O)cc3)nc3sccn23)n1)c1cccc2ccccc12", "growth": "105% (inactive)"}
{"smiles": "O=S(=O)(NCCNc1nccc(-c2c(-c3ccc(F)cc3)nc3sccn23)n1)c1ccc(F)cc1", "growth": "61.8% (inactive)"}
{"smiles": "COc1ccc(/C=C2\\CN(Cc3cn(CCNc4ccnc5cc(Cl)ccc45)nn3)C/C(=C\\c3ccc(OC)c(OC)c3)C2=O)cc1OC", "growth": "7.35% (active)"}
{"smiles": "Cc1ccc(S(=O)(=O)c2nc(-c3ccccc3)oc2S(C)(=O)=O)cc1", "growth": "65.6% (inactive)"}
{"smiles": "COc1ccc(C2=Nn3c(nnc3-n3nc(C)cc3C)SC2)cc1", "growth": "32.2% (inactive)"}
{"smiles": "O=C(O)/C=C/C(=O)c1ccc(Cl)cc1", "growth": "114% (inactive)"}
{"smiles": "Cc1ccc(S(=O)(=O)NCCNc2nccc(-c3c(-c4ccc(O)cc4)nc4sccn34)n2)cc1", "growth": "97.1% (inactive)"}
